Cav3 T inh: blocks human Cav3.2 T-type calcium channel | Cav3.2-expressing cells, Fluo-4 calcium fluorescence FDSS; stronger effect = lower value | B-score at 10 µM | O95180 | hit rate 4% among 100,000;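 active means single-dose well whose peak fluorescence ratio is a statistical outlier from its plate by either plate-standardised score or position-corrected B-score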
CYP2C19 inhib: inhibitors of human CYP2C19. P33261. CYP2C19 Supersomes, luciferin-H EGE luminescence, 30 min. inhibition, % at 5 µM. hit rate 21% among 96,000. AID 778;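 active means CYP2C19 inhibition above a set limit at 5 µM in the primary screen, cut at about 50% in these data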;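 further: plate controls were negative control wells for no effect and 2.5 mM tranylcypromine positive control for full effect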
Target sequence (P33261 whole entry, looked up): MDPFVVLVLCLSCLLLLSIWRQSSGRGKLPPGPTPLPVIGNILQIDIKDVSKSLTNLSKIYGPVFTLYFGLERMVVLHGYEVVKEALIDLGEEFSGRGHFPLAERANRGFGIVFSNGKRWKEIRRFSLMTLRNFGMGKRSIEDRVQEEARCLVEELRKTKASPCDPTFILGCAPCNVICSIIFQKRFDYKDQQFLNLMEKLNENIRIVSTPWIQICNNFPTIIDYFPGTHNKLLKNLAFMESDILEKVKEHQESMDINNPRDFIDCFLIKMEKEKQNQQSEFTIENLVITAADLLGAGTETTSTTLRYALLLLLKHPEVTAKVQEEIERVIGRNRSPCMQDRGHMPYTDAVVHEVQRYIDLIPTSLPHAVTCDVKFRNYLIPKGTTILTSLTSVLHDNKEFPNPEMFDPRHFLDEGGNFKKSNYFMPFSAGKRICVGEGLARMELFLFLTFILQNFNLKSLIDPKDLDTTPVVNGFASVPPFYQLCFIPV
CYP2C19 act: activators of human cytochrome P450 2C19. P33261. recombinant CYP2C19, luciferin-H EGE luminescence; stronger effect = higher value; 0 = fully inhibited enzyme, 1 = untreated enzyme. activation factor at 5 µM. 96,000 tested, under 10 active;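 active means activation factor of at least 2 at 5 µM in the primary screen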;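 further: 0 = wells with 2.5 mM tranylcypromine and 1 = vehicle-only wells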
CYP2C9 act: CYP2C9 (human) activation; recombinant CYP2C9, luciferin-H conversion, luminescence; stronger effect = higher value; factor 1 = untreated enzyme, 0 = blocked; activation factor at 5 µM; hit rate 1.4% among 96,000;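 active means activation factor of 2 or more for CYP2C9 at a 5 µM dose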;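 further: 0 = sulfaphenazole-blocked wells and 1 = vehicle-only wells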
CYP2C9 inh: human CYP2C9 inhibition; inhibition, % at 5 µM; P11712; hit rate 20% among 96,000; CYP2C9 Supersomes, luciferin-H conversion, luminescence;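 active means blocking of liver enzyme CYP2C9 beyond about 50% at 5 µM, limit read from the data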
Numbers without * were called inactive; . = not tested or not shown. Hits are enriched below; roughly 27% of the tested compounds scored in any of these assays.

SMILES	Cav3 T inh	CYP2C19 inhib	CYP2C19 act	CYP2C9 act	CYP2C9 inh
CCN(CC)C(=O)CSc1nc(N)c(C#N)c(-c2cccs2)c1C#N	-0.033	.	.	.	.
O=C(NCCNC(=O)C1CC2CCC1C2)C1CC2CCC1C2 (stereo unspecified)	.	0	1	1.1	-8
Cc1cccc(NS(=O)(=O)c2cc(C(=O)N3CCc4ccccc4C3)ccc2Cl)c1C	-1.9	36	0.6	0.4	58*
CCOC(=O)c1ccc(Nc2nc(C(=O)OCC)nc3ccccc23)cc1	1.6	56*	0.4	0.6	37
O=CNCCCc1nc2ccccc2n1Cc1cccc2ccccc12	0.31	97*	0	0.1	91*
CC(C)c1nnc(NC(=O)c2sc3ccccc3c2Cl)s1	-2.2	2	1	0.9	14
O=C1CCCCCC1C1(O)C(=O)Nc2ccccc21 (stereo unspecified)	0.0012	-12	1.1	1.3	-26
COc1ccccc1NC(=S)N(CCc1nc2cc(C)c(C)cc2[nH]1)Cc1cccnc1	-0.11	19	0.8	1.8	-82
Cc1occc1-c1nnc(SCC(=O)NC2CCCC2)n1-c1ccccc1	0.67	.	.	.	.
COc1ccccc1-c1nc(-c2ccc(C)nc2OC)no1	-1.3	62*	0.4	1	4
O=C(NCCn1cc(SCc2ccc(F)cc2)c2ccccc21)c1ccccc1F	-4.7*	.	.	.	.
COc1ccc(Nc2nnc(Cc3ccccc3)c(=O)[nH]2)c(OC)c1	-0.21	1	1	0.7	26
Cc1nnc(N(CCC#N)CCC#N)s1	0.85	5	0.9	0.9	10
CCOC(=O)Nc1sc2c(c1C(=O)OCC)CCC2	-0.51	15	0.9	1	-1
CCC(Sc1nc(C)cc(=O)[nH]1)C(=O)Nc1nc(-c2ccccc2)cs1 (stereo unspecified)	-0.56	71*	0.3	0.1	88*
CC(C)c1nnc(SCC(=O)NCCC2=CCCCC2)n1N	0.63	17	0.8	0.4	60*
CCCC(=O)Nc1c(-c2cccs2)c(=O)c2ccccc2n1C	-1.9	8	0.9	0.6	43
O=C(c1cccc(-n2cnnn2)c1)N1CC=C(c2ccccc2)CC1	-4.6*	44	0.6	0.7	33
O=C1CC(C2CCCO2)C(=O)N1Cc1ccccc1 (stereo unspecified)	.	47	0.5	1	3
Cc1ccc2cc(COC(=O)C3CCCO3)c(=O)[nH]c2c1 (stereo unspecified)	0.23	0	1	1	4
CC(C)CC(NC(=O)C(NC(=O)OC(C)(C)C)C(C)C)C(=O)NC(CCC(=O)OCc1ccccc1)C(N)=O (stereo unspecified)	-2.2	.	.	.	.
CCOC(=O)CSc1nnc(-c2nnc(SCC(=O)OCC)n2CC)n1CC	0.4	-16	1.2	1.1	-10
CNc1nc2c(c(=O)[nH]c(=O)n2C)n1CCOC	0.043	6	0.9	1	4
CC(=O)Oc1ccc2c(=O)c(-c3ccccc3)c(C)oc2c1	-4.5*	.	.	.	.
C/C(=N/NS(=O)(=O)c1ccc(C)cc1)c1cccc(NC(=O)c2cccc(Cl)c2)c1	-1.5	-3	1	1	3
SMILES	Cav3 T inh	CYP2C19 inhib	CYP2C19 act	CYP2C9 act	CYP2C9 inh
COc1ccccc1NC(=O)CCN1CCCCCC1	-0.12	0	1	0.9	6
COC(=O)CNC(=O)c1c(-c2c(Cl)cccc2Cl)noc1C	0.32	48	0.5	0.4	58*
CCOC(=O)c1ccc(N2C(=O)c3n[nH]c(C)c3C2c2ccco2)cc1 (stereo unspecified)	-1.5	81*	0.2	0.2	77*
Cn1c(-c2ccc3c(c2)OCO3)cnc1NCc1cccc(Cl)c1	-4.8*	32	0.7	0.7	31
COc1ccccc1N1CCN(S(=O)(=O)c2ccc(F)cc2)CC1	-0.017	91*	0.1	0.2	82*
N#CC1=C(S)N(c2ccccc2)C(c2cccs2)NC1=O (stereo unspecified)	2.5	3	1	0.7	30
CN(C(=O)c1cccc(C#N)c1)c1nnc(-c2ccncc2)s1	0.29	93*	0.1	0.3	70*
CS(=O)(=O)c1ccc2nc(NC(=O)Oc3ccccc3)sc2c1	-1	11	0.9	0.3	70*
COc1ccc(Cl)cc1NC(=O)CN(C)C(C)C(=O)NCC1CCCCC1 (stereo unspecified)	-1	99*	0	2.6*	-160
COc1ccccc1CNc1nc2nc(C)cc(=O)n2[nH]1	-0.46	6	0.9	0.8	17
O=C(CC12CC3CC(CC(C3)C1)C2)NCc1ccncc1	-0.81	99*	0	0.1	88*
CCOC(=O)Cn1c(=O)oc2cc(S(=O)(=O)NCCCc3ccccc3)ccc21	-1.8	34	0.7	0.3	68*
Cc1ccc(C)c(NC(=O)C2C(c3ccccc3)C2(Cl)Cl)c1 (stereo unspecified)	-4.6*	10	0.9	0.9	10
CCN(CCCNC(=O)C1CCN(S(=O)(=O)c2c(C)[nH]c(=O)[nH]c2=O)CC1)c1cccc(C)c1	0.36	54*	0.5	0.5	50
C=C(C)Cn1c(SCC)nc2ccccc2c1=O	-3.8	88*	0.1	0.7	35
CC(C)c1ccc(N(C(=O)C(F)(F)F)C(C(=O)NC2CCCCC2)c2ccncc2)cc1 (stereo unspecified)	.	23	0.8	0.8	18
COc1[nH]c2ccc(F)cc2c1C(=O)OCC1CCN(CCNS(C)(=O)=O)CC1	-0.22	.	.	.	.
CC(OC(=O)CN1C(=O)NC(C)(C)C1=O)C(=O)c1ccccc1 (stereo unspecified)	0.12	60*	0.4	0.8	24
CC(C)C(=O)N(c1ccc2oc(=O)sc2c1)S(=O)(=O)c1ccccc1	0.3	7	0.9	1	3
C=CCOc1ccc(CNc2nn[nH]n2)cc1OC	.	81*	0.2	0.8	18
Oc1ccccc1C1=Nc2ncnn2C(c2ccccc2)C1 (stereo unspecified)	0.43	54*	0.5	0.5	48
CCSC1=C(C#N)C(c2ccc3c(c2)OCO3)C2=C(CCCC2=O)N1 (stereo unspecified)	2	85*	0.2	0.3	67*
C=CCn1cc(C(=O)NCCOC)c(=O)c2cc(S(=O)(=O)N(CC)CC)ccc21	1.1	1	1	0.3	75*
CC(C(=O)N1c2ccc(F)cc2CCC1C)N1C(=O)c2ccccc2C1=O (stereo unspecified)	0.066	69*	0.3	0.5	45
COCc1nnc(NC(=O)CCCCCN2C(=O)c3ccccc3C2=O)s1	-0.58	11	0.9	0.4	63*
Fc1cccc(Cl)c1CNCc1ccccc1Cl	0.96	86*	0.1	0.7	30
CS(=O)(=O)N(CC(=O)Nc1ccccc1Sc1ccccc1)c1cccc(Br)c1	-0.67	14	0.9	0.3	66*
CCCC[C@@H]1CCCO[C@@](C(=O)NCc2cc(C)n(C)n2)(C(F)(F)F)C1	1.2	.	.	.	.
Cc1ccc2nc(-c3ccc(NS(C)(=O)=O)cc3)cc(-c3ccccc3)c2c1	-0.066	10	0.9	0.5	53*
CO/N=C/c1ccc(N2CCN(C(=O)c3cccc(C(F)(F)F)c3)CC2)c([N+](=O)[O-])c1	-1.5	22	0.8	0.7	27

Bioassay records as filed in PubChem.
